Assay: anti-His antibody binders, primary screen, artefact control for SMM control protein annotation, biochemical, small-molecule microarray, 635 nm fluorescence (AID 1128);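 further: score merges feature fluorescence with signal-to-noise for each printed compound spot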
Details: anti-His Alexa647 antibody binding, higher = more signal
For `CC(=O)N1CC2(CC2)CC1c1ccccc1` (centres undefined), the composite z-score was 0.712. Molecule `COCCOC(=O)N1C(=O)[C@@]2(c3cc(C#CCC(C(=O)OC)C(=O)OC)ccc31)[C@H](c1ccc(OCCO)cc1)N1[C@H](c3ccccc3)[C@H](c3ccccc3)OC(=O)[C@H]1[C@@H]2C(=O)N1CCc2cc(OC)c(OC)cc2C1` has a composite z-score of 1.75. Work on `C=CCC(OC(C)=O)[C@@H]1[C@@H](N(Cc2cccc3ccccc23)C(=O)Cc2ccc(F)cc2)c2cc(OCCCO)ccc2N1C(=O)c1ccc2ccccc2c1` (some centres undefined) yielded a composite z-score of 0.301. Molecule `CN1C2C=C(CCCO)C(C3C(=O)N(C(N)=O)C(=O)C32)C1C1CC1` (centres undefined) has a composite z-score of 0.352. For `CCCN1C(=O)[C@]2(Cc3ccccc31)N=C(c1ccc(OCCCO)cc1)O[C@@H]2c1ccccc1`, the composite z-score was 1.18. `NCCCCCNC(=O)[C@@H]1C[C@@H]2C(=O)N[C@@H](CCCCN)C(=O)N2[C@@H]1c1ccc(O)cc1` gave a composite z-score of 1.98. `Cc1ccc(C(C)CC(O)C2C=CC3C(=O)N(c4ccccc4)C(=O)C3N2Nc2ccccc2)o1` (centres undefined) gave a composite z-score of 0.943. With `CCCNC(=O)[C@@H]1c2ccccc2C(=O)N(Cc2ccc(OC(F)(F)F)cc2)[C@H]1c1ccc(CO)cc1` the composite z-score was 0.0772. `CC(C)C(CO)N1C(=O)[C@@H]2[C@H]3C(=O)OCC=C[C@H]3OC23C=CCN(c2ccc(Cl)cc2)C(=O)[C@@H]13` (some centres undefined) showed a composite z-score of -1.82. `CC(C)c1ccc(NN2C(C(O)c3ccc(F)cc3)C=CC3C(=O)N(c4ccccc4)C(=O)C32)cc1` (centres undefined) gave a composite z-score of 0.651. For `OCCCC1=CC(c2ccc(CN3CCCC3)cc2)N(Cc2cc3c(cc2Br)OCO3)CC1` (centres undefined), the composite z-score was 0.448. `COc1cc2c(cc1O)C(c1cccs1)N(Cc1cc3c(cc1Br)OCO3)CC2` (centres undefined) gave a composite z-score of 1.83. Work on `CCCNC(=O)[C@@]1(Sc2ccc(C)cc2)CC(=O)N(C2Cc3ccccc3C2)[C@@H]1c1ccc(CO)cc1I` yielded a composite z-score of 1.59. For `CC(C)=C1C(=O)C(c2ccccc2)=C2CN3C(=O)N(CCc4ccccc4)C(=O)[C@]3(Cc3ccc(C(F)(F)F)cc3)[C@H]21`, the composite z-score was -0.0822. `COc1cccc(C)c1NC(=O)O[C@H]1[C@H](OC(=O)Nc2ccccc2-c2ccccc2)[C@H](OC(=O)Nc2ccccc2-c2ccccc2)[C@@H](OC)O[C@@H]1CO` showed a composite z-score of 0.528. With `COCCCNC(=O)[C@@]1(CCC(=O)OC(C)(C)C)N=C(c2ccc(OCCCO)cc2)O[C@H]1c1ccccc1N=[N+]=[N-]` the composite z-score was 3.41. With `COc1cc2c(cc1O)C(c1ccc(CN3CCCC3)cc1)N(Cc1cc3c(cc1Br)OCO3)CC2` (centres undefined) the composite z-score was -0.381. `CCCC[C@@H](O)C1=C(COC)C[C@H]2C(=O)N(C)C(=O)[C@H]2[C@H]1CO` showed a composite z-score of 0.217. Molecule `COC(=O)C(CC#Cc1ccc2c(c1)[C@]1(C(=O)N2)[C@H](c2ccc(O)cc2)N2[C@H](c3ccccc3)[C@H](c3ccccc3)OC(=O)[C@H]2[C@@H]1C(=O)NC[C@H](O)c1ccccc1)C(=O)OC` has a composite z-score of 0.509. With `COC(=O)C1=CC(CCCO)=CC(c2ccc(CN3CCCC3)cc2)N(Cc2cccc(OC(F)(F)F)c2)C=C1C(=O)OC` (centres undefined) the composite z-score was 1.6. Work on `NC(=O)NCC#Cc1ccc2c(c1)[C@]1(C(=O)N2)[C@H](c2ccccc2OCCO)N2[C@H](c3ccccc3)[C@H](c3ccccc3)OC(=O)[C@H]2[C@@H]1C(=O)O` yielded a composite z-score of -0.241. For `COC(=O)[C@@H]1N=C(c2ccc(OCCCO)cc2)O[C@@H]1c1ccccc1`, the composite z-score was 1.33. `C=CCC(OC(C)=O)[C@@H]1[C@@H](N(Cc2cccc3ccccc23)C(=O)Cc2ccc(OC)cc2)c2cc(OCCCO)ccc2N1C(=O)c1ccc(-c2ccccc2)cc1` (some centres undefined) showed a composite z-score of -0.328. For `CC(C)[Si]1(C(C)C)OCc2cc(-c3ccc(-c4ccc(Cl)c(Cl)c4)o3)nc(-c3ccccc3)c21`, the composite z-score was -0.534.
